Measured values as given in PubChem BioAssay (NCATS).
Records with an inconclusive call do not appear. Calls of active or inactive are those of the source. Calls come from the whole dose curve.

How the values were obtained:
[1] = Primary qHTS for Huh7 cytotoxicity: counterscreen for inhibitors of MERS-S pseudotyped particle cell entry (AID 1479147)
[2] = Primary qHTS for inhibitors of MERS-S pseudo-typed particle cell entry (AID 1479149); note: nearly all actives have a fitted effect of over 60% in size
[3] = Primary qHTS for Vero E6 cytotoxicity: counterscreen for inhibitors of SARS-S pseudo-typed particle cell entry (AID 1479150)

Measured: Potency

C[C@@H]1CCC[C@H](C)N1CCCC(O)(c1ccccc1)c1ccccn1 (stereo partly drawn)
inactive: all assays above

CCN1C(=O)c2ccccc2C1Nc1ccc(OCCN2CCCCC2)cc1 (stereo not drawn)
inactive: all assays above

O=C1O[C@H]([C@@H](O)CO)C(O)=C1O
inactive: all assays above

CN(Cc1cc(Br)cc(Br)c1N)C1CCCCC1
inactive: all assays above

O=C(NC1CCN(CCc2c[nH]c3ccccc23)CC1)c1ccccc1
inactive: all assays above

CCN(CC)CCOc1ccccc1C(=O)CCc1ccccc1
inactive: all assays above
